Data as given in the supplement of paper PMC10849652.
Of roughly 7,900 targets only a part is listed; those with a hit were picked by preference. About 0.6% of all pairs of compound and target were hits. A number with no mark means an inactive call.

Experiments:
Test in all cases: log2 fold change, soluble protein after heating vs DMSO (PISA); higher = thermal stabilisation; K562 cells, 10 uM, 30 min; active = over 0.2 and 3.5 SD of the protein, either way, in both replicates (recomputed)
[1] = compound: C#Cc1cccc(Nc2ncnc3cc(OCCOC)c(OCCOC)cc23)c1 [erlotinib]
How it was run: (§1)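 Thermal stability values are relative to control samples and come from duplicates. They are expressed as log2 fold changes. For measurement, K562 cells (2×10^6 cells/mL) received 10 μM compound for 30 min, and aliquots were heated for 3 min over 48°C-58°C, pooled, and extracted at 4°C in PBS with 0.5% NP-40. Soluble protein, the supernatant after 21,000xg for 90 min, was quantified by TMTpro 16plex LC-MS/MS with equalised channel sums.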

[2] = compound: C/C(=N\NC(=O)C1=CC(=CC=C1)S(=O)(=O)N2CCOCC2)/C3=C(C=CC(=C3)Cl)O
How it was run: as §1

[3] = compound: C1=CC(=C(C=C1Cl)C2=NC3=NC=CN=C3C(=N2)NC4=CC=NC=C4)F
How it was run: as §1

[4] = compound: C1=CC(=CC=C1C2=NC3=C(N2)C=C(C=C3)C(=O)N)OC4=CC=C(C=C4)Cl
How it was run: as §1

[5] = compound: C1=CC2=C(C=CC(=C2)/C=C\3/C(=O)NC(=NCC4=CC=CS4)S3)N=C1
How it was run: as §1

[6] = compound: C1=CC2=NC=CN=C2C=C1/C=C/3\C(=O)NC(=O)S3
How it was run: as §1

[7] = compound: C1=CC=C(C=C1)C2=NC(=C(N2)C3=CC=NC=C3)C4=CC(=C(C=C4)Cl)O
How it was run: as §1

[8] = compound: C1=CC=C2C(=C1)C3=NNC4=CC=CC(=C43)C2=O
How it was run: as §1

[9] = compound: C1CCN(C1)C(=O)NC2=CC=CC(=C2)NC3=NC=C(C(=N3)NCCC4=CN=CN4)Br
How it was run: as §1

[10] = compound: C1CN(CCC1(CC2=CC=C(C=C2)Cl)N)C3=NC=NC4=C3C=CN4
How it was run: as §1

Chain of UniProt Q14839 (Q14839 whole entry, looked up): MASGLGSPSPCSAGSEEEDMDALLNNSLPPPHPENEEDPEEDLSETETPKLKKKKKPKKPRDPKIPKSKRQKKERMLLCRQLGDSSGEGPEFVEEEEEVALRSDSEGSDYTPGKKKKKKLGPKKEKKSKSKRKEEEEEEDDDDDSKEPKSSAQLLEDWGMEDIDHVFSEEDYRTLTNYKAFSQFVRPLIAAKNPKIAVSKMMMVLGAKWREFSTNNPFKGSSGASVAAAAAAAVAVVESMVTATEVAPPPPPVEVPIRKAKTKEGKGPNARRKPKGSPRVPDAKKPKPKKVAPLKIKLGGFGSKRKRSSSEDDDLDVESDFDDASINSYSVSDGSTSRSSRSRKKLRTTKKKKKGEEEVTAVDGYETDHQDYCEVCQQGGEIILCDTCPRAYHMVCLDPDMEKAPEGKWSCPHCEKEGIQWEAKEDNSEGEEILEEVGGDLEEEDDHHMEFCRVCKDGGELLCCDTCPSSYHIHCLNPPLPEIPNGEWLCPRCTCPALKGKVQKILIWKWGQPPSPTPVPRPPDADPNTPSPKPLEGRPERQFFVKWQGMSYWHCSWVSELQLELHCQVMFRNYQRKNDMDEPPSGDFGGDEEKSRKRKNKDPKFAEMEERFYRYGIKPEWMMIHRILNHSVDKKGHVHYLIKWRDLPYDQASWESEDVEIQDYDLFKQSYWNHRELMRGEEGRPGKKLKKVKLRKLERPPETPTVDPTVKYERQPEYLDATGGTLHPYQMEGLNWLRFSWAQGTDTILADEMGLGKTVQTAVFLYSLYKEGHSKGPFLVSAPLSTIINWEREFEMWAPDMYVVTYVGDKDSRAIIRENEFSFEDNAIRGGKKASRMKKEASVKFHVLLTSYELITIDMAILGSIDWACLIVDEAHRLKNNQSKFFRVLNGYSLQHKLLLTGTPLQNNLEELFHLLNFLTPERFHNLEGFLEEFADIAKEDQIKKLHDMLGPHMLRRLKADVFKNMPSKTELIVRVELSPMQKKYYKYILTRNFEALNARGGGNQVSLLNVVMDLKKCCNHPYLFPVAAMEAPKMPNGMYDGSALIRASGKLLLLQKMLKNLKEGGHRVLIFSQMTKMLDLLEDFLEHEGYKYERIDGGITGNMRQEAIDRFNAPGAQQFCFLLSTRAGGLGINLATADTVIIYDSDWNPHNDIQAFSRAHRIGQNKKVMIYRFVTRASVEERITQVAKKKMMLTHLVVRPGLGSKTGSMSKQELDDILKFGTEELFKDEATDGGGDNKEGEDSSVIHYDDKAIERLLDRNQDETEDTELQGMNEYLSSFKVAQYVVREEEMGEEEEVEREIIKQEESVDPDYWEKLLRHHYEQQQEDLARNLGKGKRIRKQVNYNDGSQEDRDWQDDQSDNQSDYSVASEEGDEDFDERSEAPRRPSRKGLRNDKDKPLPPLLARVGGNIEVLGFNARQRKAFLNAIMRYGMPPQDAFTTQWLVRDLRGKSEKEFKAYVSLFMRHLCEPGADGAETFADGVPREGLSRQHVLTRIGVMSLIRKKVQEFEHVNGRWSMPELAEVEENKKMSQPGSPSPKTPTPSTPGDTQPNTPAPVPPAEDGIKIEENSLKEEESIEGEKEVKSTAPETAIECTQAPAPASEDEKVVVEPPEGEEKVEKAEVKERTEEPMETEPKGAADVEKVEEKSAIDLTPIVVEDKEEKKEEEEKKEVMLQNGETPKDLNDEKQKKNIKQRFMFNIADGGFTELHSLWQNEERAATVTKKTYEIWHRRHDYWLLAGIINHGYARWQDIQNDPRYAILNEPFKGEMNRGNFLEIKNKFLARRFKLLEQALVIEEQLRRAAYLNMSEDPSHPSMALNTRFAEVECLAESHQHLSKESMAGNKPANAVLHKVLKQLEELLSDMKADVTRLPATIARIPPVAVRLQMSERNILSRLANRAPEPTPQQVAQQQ
Chain of UniProt Q8N1G2 (Q8N1G2 whole entry, looked up): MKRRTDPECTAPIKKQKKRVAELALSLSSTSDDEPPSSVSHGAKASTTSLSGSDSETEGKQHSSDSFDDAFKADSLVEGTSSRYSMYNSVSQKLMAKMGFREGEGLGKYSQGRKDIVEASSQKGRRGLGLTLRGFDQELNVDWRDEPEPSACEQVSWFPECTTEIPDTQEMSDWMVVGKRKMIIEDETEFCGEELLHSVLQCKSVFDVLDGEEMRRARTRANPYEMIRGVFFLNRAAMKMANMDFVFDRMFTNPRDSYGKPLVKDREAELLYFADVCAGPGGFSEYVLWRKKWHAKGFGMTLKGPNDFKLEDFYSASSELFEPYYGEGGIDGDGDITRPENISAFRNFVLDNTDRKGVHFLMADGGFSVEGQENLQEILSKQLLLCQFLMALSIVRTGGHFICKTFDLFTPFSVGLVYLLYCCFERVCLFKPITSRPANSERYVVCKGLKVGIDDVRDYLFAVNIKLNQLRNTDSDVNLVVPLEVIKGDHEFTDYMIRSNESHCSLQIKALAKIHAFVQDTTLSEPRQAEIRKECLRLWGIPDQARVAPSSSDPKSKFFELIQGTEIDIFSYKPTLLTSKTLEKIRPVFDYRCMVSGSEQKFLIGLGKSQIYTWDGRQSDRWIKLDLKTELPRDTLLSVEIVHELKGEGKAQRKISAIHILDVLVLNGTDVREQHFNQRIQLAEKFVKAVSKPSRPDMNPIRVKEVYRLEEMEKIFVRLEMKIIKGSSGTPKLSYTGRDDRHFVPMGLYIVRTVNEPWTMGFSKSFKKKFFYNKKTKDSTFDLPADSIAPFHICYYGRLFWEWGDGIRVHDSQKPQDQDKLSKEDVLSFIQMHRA
Chain of UniProt Q5T5Y3 (Q5T5Y3 whole entry, looked up): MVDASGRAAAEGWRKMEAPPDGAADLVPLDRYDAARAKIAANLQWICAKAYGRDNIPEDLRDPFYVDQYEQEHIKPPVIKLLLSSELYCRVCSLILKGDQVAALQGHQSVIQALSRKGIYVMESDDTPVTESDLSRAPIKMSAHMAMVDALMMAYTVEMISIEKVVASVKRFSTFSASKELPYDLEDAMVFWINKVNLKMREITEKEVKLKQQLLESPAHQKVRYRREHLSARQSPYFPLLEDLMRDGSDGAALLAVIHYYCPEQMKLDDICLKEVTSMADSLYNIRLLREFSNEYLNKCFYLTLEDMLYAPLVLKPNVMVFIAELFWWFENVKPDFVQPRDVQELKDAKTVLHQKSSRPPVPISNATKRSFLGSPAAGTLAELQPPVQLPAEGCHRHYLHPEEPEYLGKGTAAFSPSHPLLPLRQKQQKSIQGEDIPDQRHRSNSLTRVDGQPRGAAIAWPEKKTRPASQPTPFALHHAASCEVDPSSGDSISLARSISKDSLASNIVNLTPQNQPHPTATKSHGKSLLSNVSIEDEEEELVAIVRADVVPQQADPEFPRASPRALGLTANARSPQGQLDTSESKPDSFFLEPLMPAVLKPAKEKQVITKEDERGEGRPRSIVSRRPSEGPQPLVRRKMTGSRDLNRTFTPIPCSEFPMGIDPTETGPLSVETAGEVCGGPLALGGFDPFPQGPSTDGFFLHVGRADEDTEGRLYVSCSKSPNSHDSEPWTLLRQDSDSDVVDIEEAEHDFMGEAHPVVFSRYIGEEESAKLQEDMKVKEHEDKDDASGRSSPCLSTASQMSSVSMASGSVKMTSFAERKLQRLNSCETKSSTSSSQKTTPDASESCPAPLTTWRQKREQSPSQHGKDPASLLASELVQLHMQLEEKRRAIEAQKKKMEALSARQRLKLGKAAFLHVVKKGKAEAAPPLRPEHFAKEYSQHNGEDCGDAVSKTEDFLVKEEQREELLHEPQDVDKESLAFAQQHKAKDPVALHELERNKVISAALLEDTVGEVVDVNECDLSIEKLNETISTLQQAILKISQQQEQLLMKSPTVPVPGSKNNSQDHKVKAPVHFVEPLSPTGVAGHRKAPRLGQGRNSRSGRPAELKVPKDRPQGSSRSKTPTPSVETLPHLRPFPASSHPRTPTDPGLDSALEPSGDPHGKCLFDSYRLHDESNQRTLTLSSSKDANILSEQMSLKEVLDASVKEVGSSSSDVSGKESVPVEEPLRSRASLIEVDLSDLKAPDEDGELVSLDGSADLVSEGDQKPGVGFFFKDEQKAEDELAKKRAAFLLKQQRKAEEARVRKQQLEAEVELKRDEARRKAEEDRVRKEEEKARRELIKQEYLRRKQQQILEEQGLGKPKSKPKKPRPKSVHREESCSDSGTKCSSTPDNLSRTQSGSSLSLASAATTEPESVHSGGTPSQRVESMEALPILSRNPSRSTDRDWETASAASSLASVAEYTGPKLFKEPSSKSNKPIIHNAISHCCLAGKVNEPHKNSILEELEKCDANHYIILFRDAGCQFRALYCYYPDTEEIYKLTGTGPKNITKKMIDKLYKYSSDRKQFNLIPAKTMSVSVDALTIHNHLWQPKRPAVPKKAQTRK
Chain of UniProt O60563 (O60563 whole entry, looked up): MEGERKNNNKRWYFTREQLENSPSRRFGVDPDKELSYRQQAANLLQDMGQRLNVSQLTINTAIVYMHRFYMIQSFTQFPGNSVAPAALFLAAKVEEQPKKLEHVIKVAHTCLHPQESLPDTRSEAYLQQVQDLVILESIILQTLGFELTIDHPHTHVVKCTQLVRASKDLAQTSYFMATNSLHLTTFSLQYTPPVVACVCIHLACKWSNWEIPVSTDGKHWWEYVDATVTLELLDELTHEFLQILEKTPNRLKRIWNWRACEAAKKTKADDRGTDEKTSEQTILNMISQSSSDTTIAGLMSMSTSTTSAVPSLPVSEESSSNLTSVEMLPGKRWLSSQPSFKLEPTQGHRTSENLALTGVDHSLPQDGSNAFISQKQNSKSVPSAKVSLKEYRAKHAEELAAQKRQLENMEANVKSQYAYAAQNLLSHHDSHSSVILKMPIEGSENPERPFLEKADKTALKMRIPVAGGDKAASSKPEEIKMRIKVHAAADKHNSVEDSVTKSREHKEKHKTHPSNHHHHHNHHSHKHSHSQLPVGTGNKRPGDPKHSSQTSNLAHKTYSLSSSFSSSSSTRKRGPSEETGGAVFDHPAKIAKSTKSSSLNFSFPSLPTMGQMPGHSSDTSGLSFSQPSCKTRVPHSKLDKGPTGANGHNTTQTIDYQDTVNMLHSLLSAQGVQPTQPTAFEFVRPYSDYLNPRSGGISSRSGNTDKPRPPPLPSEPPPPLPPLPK

| Target | log2 fold change [1] | log2 fold change [2] | log2 fold change [3] | log2 fold change [4] | log2 fold change [5] | log2 fold change [6] | log2 fold change [7] | log2 fold change [8] | log2 fold change [9] | log2 fold change [10] |
| --- | --- | --- | --- | --- | --- | --- | --- | --- | --- | --- |
| CNOT7 (UniProt Q9UIV1) | 0.025 | -0.002 | -0.059 | 0.018 | 0.194 | -0.044 | 0.128 | 0.048 | -0.003 | 0.016 |
| CCNK isoform 4 (UniProt O75909) | 0.079 | 0.006 | -0.138 | -0.016 | -0.126 | -0.013 | -0.068 | -0.077 | 0.047 | -0.126 |
| COMT (UniProt P21964) | -0.026 | 0.076 | -0.015 | -0.08 | 0.023 | 0.012 | 0.026 | 0.029 | 0.031 | -0.059 |
| C19orf53 (UniProt Q9UNZ5) | -0.161 | -0.216 | -0.52 | 0.079 | -0.129 | -0.011 | -0.024 | -0.028 | 0.053 | -0.176 |
| CASP8 isoform 9 (UniProt Q14790) | -0.008 | 0.056 | -0.055 | -0.023 | 0.021 | 0.052 | -0.078 | 0.104 | -0.051 | -0.014 |
| CHD4 isoform 2 (UniProt Q14839) | 0.042 | 0.103 | -0.011 | -0.007 | 0.029 | 0.034 | 0.044 | -0.08 | -0.047 | -0.1 |
| CMTR1 (UniProt Q8N1G2) | -0.005 | 0.105 | 0.031 | 0.013 | 0.048 | 0.012 | 0.012 | 0.036 | 0.01 | 0.018 |
| CHMP4C (UniProt Q96CF2) | 0.036 | 0.06 | 0.476 (active) | -0.025 | 0.054 | 0.134 | -0.064 | -0.043 | 0.058 | 0.034 |
| CFAP36 isoform 2 (UniProt Q96G28) | 0.048 | -0.11 | -0.046 | 0.005 | 0.059 | 0.042 | -0.068 | 0.007 | 0.127 | -0.111 |
| CDK5RAP1 (UniProt Q96SZ6) | 0.076 | -0.555 (active) | 0.046 | -0.025 | 0.134 | -0.03 | 0.069 | 0.078 | 0.072 | -0.029 |
| CAMSAP1 isoform 3 (UniProt Q5T5Y3) | -0.084 | 0.023 | -0.014 | -0.013 | 0.058 | 0.007 | 0.035 | -0.078 | -0.016 | 0.006 |
| CCNT1 (UniProt O60563) | -0.026 | 0.036 | -0.141 | 0.047 | -0.041 | -0.05 | -0.129 | -0.084 | -0.014 | -0.059 |
| CHCHD4 isoform 2 (UniProt Q8N4Q1) | -0.071 | 0.102 | -0.045 | -0.036 | -0.067 | 0.012 | -0.022 | 0.053 | -0.678 | 0.177 |
| CCNH (UniProt P51946) | -0.022 | 0.021 | 0.034 | -0.016 | -0.045 | 0.031 | 0.022 | -0.004 | -0.011 | -0.015 |
